Screening data as filed in PubChem BioAssay.
Marburg entry inh: Marburg virus entry inhibition; Marburg virus pseudotyped entry inhibition, cell reporter; Potency, µM (series often up to 37.8 µM), for the others: top-dose activity change, negative = inhibition, most hits filed as inhibitors; 300,000 compounds, 1.8% hits; AID 540276; calls by dose curve; tested in HEK293 cells; further: potency means the concentration at half of the fitted maximal effect
HCV inhibitor: blocks hepatitis C virus; Huh7.5.1 HCVcc-Cre infection, luciferase reporter, 44 h; Potency, µM (highest dose often 41.8 µM), for the others: top-dose activity change, negative = inhibition, hits mostly inhibitors; 340,000 compounds, 3.4% hits; AID 651820; further: potency means the concentration at half of the fitted maximal effect
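Whole-lifecycle infectious HCVcc-Cre system; cells 1,000/well, compound then virus (~0.5 moi) added 4 h after plating, 44 h culture. Luciferase read 15 sec following 15 min substrate incubation, room temp.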
FBPA Giardia inh: Giardia lamblia aldolase inhibition. 290,000 compounds, 0.71% hits. Potency, µM (highest dose often 59.6 µM), for inactives: at the top dose activity, negative = inhibition, actives largely listed as inhibitors. purified Giardia FBPA. AID 2451; further: potency means the concentration at half of the fitted maximal effect; nearly all actives have a fitted effect of over 55% in size
Target sequence (A8B2U2 whole entry, looked up): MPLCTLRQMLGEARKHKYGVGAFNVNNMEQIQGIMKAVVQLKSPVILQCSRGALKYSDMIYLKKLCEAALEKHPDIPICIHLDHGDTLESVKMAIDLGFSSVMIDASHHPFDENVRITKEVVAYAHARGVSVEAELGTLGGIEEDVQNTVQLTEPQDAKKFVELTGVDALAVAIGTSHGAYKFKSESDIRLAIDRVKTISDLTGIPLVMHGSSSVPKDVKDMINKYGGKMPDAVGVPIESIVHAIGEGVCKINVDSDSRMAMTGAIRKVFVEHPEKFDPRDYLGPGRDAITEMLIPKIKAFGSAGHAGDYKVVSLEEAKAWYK
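40 nM FBPA preincubated 10 min at RT with compound (up to 57.5 uM final), then substrate plus GAPDH/TPI/NAD/arsenate coupling and diaphorase/resazurin added. Fluorescence read after 20 min at RT, 525/598 nm.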
FMDV inh: antivirals against foot and mouth disease virus; FMDV antiviral cell-based qHTS; Potency, µM (titrated, usually from 57.9 µM), for inactives: top-dose activity change, negative = inhibition, usual class: inhibitors; 410,000 compounds, 1.2% hits; calls by dose curve; tested in HEK293T cells; further: read-out not given here; potency means the concentration at half of the fitted maximal effect; nearly all actives have a fitted effect of over 45% in size
LASV entry inh: inhibitors of Lassa virus binding or cell entry; 300,000 compounds, 1.2% hits; Potency, µM (highest dose often 37.9 µM), without a hit: at the top dose activity change, negative = inhibition, usual class: inhibitors; Lassa virus pseudotype entry inhibition, cell reporter; calls by dose curve; tested in HEK293 cells; further: potency means the concentration at half of the fitted maximal effect; nearly all actives have a fitted effect of over 50% in size
HCMV inh: human cytomegalovirus inhibition; activity change, negative = inhibition, % at 57.5 µM; HFF cells, HCMV-luciferase reporter, 72 h; active compounds read low; 410,000 compounds, 4.5% hits; in the data active means activity change below about -60%; inconclusive means no clear call, values can overlap the other calls; inactive means above about -39%
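HFF cells seeded 16 h at 37C, treated with compounds, infected with luciferase-reporter HCMV at MOI 1 PFU/cell; luciferase read at 72 h post infection, normalized to buffer-only and Salinomycin controls.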
* marks the source's active call; other numbers are inactive results; ! = not confirmed by another sample; [ ] = another dose, or the depositor's remark. Rows were chosen to be rich in hits. Some 8.3% of all compounds tested hit in one or more screens of this group. Unless noted, the call rests on the fitted dose curve; in most records, active means well fitted curve in the direction sought with a large enough effect; inconclusive means small, poorly fitted or top-dose-only effect, or another doubt; inactive means no such curve, though single readings can be large; an effect the other way counts as inactive or inconclusive. On the % scale 0 is the no-effect control and ±100 the full control effect.

`Cc1oc(-c2ccccc2NC(=O)c2ccsc2)nc1CN(C)Cc1ccc2c(c1)CCCN2C` gave FMDV inh 2.6%.
`CC(=O)Nc1ccc(S(=O)(=O)N2CC3(C)CC2CC(C)(C)C3)cc1` (centres undefined) gave Marburg entry inh inconclusive, HCV inhibitor 0.1%, FBPA Giardia inh 2.0%, FMDV inh 9.6%, LASV entry inh inconclusive and HCMV inh inconclusive.
Cc1ccccc1CS(=O)(=O)c1ccc(C(=O)N2CCOCC2)cc1[N+](=O)[O-] was read as HCV inhibitor inconclusive, FBPA Giardia inh -7.7%, FMDV inh inconclusive and HCMV inh inconclusive.
Screening COc1ccc(CCNC(=O)CCCn2c(=O)c3ccccc3n(Cc3ccccc3C)c2=O)cc1OC returned Marburg entry inh -1.9%[46.1 µM], FMDV inh 10.3%, LASV entry inh 3.7%[46.1 µM] and HCMV inh 14.0.
Screening COC(=O)NC(CCc1ccccc1)C(C(=O)OC)C(=O)OC (centres undefined) returned Marburg entry inh 13.1%[14.2 µM], FBPA Giardia inh 0.0% and LASV entry inh inconclusive.
Screening O=C(NCc1ccccc1Cl)c1ccccc1NC(=O)c1nsc2ccccc12 returned FMDV inh 23.2%, LASV entry inh 0.7%[46.1 µM] and HCMV inh -36.7.
CCN(C(=O)Cn1c(=O)n(Cc2ccccc2)c(=O)c2c1c1cc(OC)ccc1n2C)c1ccccc1 was read as FMDV inh 2.1%, LASV entry inh 6.7%[46.1 µM] and HCMV inh 15.6.
CC(=O)Nc1ccn(C2OC(C(COC(C)=O)NC(=O)C(Cc3ccccc3)NC(=O)OC(C)(C)C)C(OC(C)=O)C2OC(C)=O)c(=O)n1 (centres undefined) was read as FBPA Giardia inh -0.2%.
For Cc1ccc(S(=O)(=O)/N=C2\C=C(Nc3cccc(C(=O)O)c3)C(=O)c3ccccc32)cc1 the results were Marburg entry inh inconclusive, HCV inhibitor -6.6%, FBPA Giardia inh 0.251µM*, FMDV inh -12.0%, LASV entry inh inconclusive and HCMV inh 2.9.
Screening CCOC(=O)c1c(C)[nH]c(C)c1S(=O)(=O)N1CCC(C(=O)N2CCN(c3cccc(C)c3)C(C)C2)CC1 (centres undefined) returned FMDV inh -26.7%, LASV entry inh -24.6%[46.1 µM] and HCMV inh -94.7*.
Cc1cc(Cl)ccc1NC(=O)COC(=O)c1cc([N+](=O)[O-])ccc1N1CCOCC1 was read as Marburg entry inh inconclusive, HCV inhibitor 2.51µM*, FMDV inh 0.0%, LASV entry inh -0.8% and HCMV inh -23.8.
Cc1ccc(CN(Cc2ccco2)C(=O)COc2ccc(Cl)cc2)o1 was read as Marburg entry inh 10.5%[46.1 µM], FMDV inh -10.2%, LASV entry inh 2.0%[46.1 µM] and HCMV inh -34.9.
CC(C)Nc1nc(NCCOc2ccccc2Cl)c2sc(-c3ccccc3)cc2n1 was read as FMDV inh inconclusive and HCMV inh -100.6*.
Cc1ccc(-c2cc(-c3ccc(C)cc3)[n+](-c3ccc(C(=O)[O-])cc3)c(-c3ccc(C)cc3)c2)cc1 was read as HCV inhibitor 2.51µM*, FMDV inh 0.0% and HCMV inh -17.0.
O=C(Nc1ncn[nH]1)c1c(Cl)ccc(Cl)c1Cl was read as Marburg entry inh 5.3%, HCV inhibitor -4.9%, FBPA Giardia inh -5.2%, FMDV inh -17.4%, LASV entry inh inconclusive and HCMV inh 9.6.
O=C(Nc1ccc(F)cc1)Nc1ccccc1N1CCCCC1 was read as HCV inhibitor 11.2µM*, FBPA Giardia inh -7.4%, FMDV inh inconclusive and HCMV inh -71.0*.
COc1ccccc1CC(=O)N1CCCC1 was read as Marburg entry inh 19.0%, HCV inhibitor 20.3%, FBPA Giardia inh 2.8%, FMDV inh -16.4%, LASV entry inh 6.2% and HCMV inh -7.2.
`COc1ccc(-n2c(CNC(=O)c3c(-c4ccccc4)noc3C)nnc2SC)cc1` gave FMDV inh -14.1%.
O=C(Nc1ccc2nc(-c3cccs3)[nH]c2c1)c1cccs1 was read as Marburg entry inh -7.8%[46.1 µM], HCV inhibitor 12.6µM*, FBPA Giardia inh 12.2%, FMDV inh 14.7%, LASV entry inh 17.9% and HCMV inh inconclusive.
For COc1ccc(N(CC(=O)NN=C2CCCCCCC2)S(=O)(=O)c2ccccc2)cc1 the results were Marburg entry inh -10.9%, HCV inhibitor 9.3%, LASV entry inh 10.7% and HCMV inh -64.0*.
`Cc1nn(-c2ccccc2)c2c1cc1c(=O)[nH]c(=O)nc-1n2-c1cccc(C(F)(F)F)c1` gave Marburg entry inh 6.3%[46.1 µM], FMDV inh -3.0%, LASV entry inh 16.0%[46.1 µM] and HCMV inh -4.3.
For CCCCCCN1C[C@@H](n2cc(COC(=O)c3ccccc3)nn2)[C@H](O)C[C@@H]1c1ccc(C)cc1 the results were FMDV inh -26.4% and HCMV inh -88.5*.
CC(C)NC(=O)C1CCN(C2CCN(C(=O)Cc3ccc4c(c3)OCO4)CC2)CC1 was read as Marburg entry inh 4.3%[46.1 µM], HCV inhibitor -0.3%, FBPA Giardia inh 3.4%, FMDV inh 1.4%, LASV entry inh -1.3%[46.1 µM] and HCMV inh -11.4.
`COc1ccccc1C(CNC(=O)C(CCSC)NC(=O)c1ccccc1Cl)N1CCCC1` (centres undefined) gave Marburg entry inh 2.82µM*, HCV inhibitor 13.0%, FMDV inh -6.1%, LASV entry inh 6.2% and HCMV inh 9.5.
For Cc1cc(NC(=O)c2ccco2)cc(-c2nc3cc(Cl)ccc3o2)c1O the results were Marburg entry inh 1.0%[46.1 µM], FMDV inh -0.4%, LASV entry inh 19.0%[46.1 µM] and HCMV inh -61.1*.
CCOC(=O)c1c(C)c(-c2ccccc2)n(CC(=O)NCCc2cccc(C)c2)c1C was read as Marburg entry inh inconclusive, FMDV inh -9.9% and HCMV inh -3.3.
`CC(C)[C@@H]1CC[C@@H](C)C[C@H]1OC(=O)C[n+]1cc(-c2ccc(Cl)cc2)n2c1CCCCC2` gave Marburg entry inh inconclusive, HCV inhibitor -15.0%, FBPA Giardia inh 3.7%, FMDV inh inconclusive, LASV entry inh inconclusive and HCMV inh -96.7*.
Cc1ccc(C(=O)Nc2ccc3c(c2)OCCO3)c(C)c1 was read as Marburg entry inh 1.26µM*, HCV inhibitor -16.3%, FBPA Giardia inh -2.0%, FMDV inh inconclusive, LASV entry inh inconclusive and HCMV inh inconclusive.
Oc1cccc(Nc2nccc3[nH]c(-c4ccccc4)cc23)c1 was read as HCMV inh -7.2.
